Sampled rows, rich in hits. Any-hit rate of the full collection: about 2.7%.
12-LOX inh = ALOX12 (human) lipoxygenase inhibition; P18054; purified 12hLO, xylenol orange hydroperoxide absorbance; Potency, µM (highest dose often 108 µM), actives largely listed as inhibitors; 580,000 compounds, 1.1% hits
Target sequence (P18054 whole entry, looked up): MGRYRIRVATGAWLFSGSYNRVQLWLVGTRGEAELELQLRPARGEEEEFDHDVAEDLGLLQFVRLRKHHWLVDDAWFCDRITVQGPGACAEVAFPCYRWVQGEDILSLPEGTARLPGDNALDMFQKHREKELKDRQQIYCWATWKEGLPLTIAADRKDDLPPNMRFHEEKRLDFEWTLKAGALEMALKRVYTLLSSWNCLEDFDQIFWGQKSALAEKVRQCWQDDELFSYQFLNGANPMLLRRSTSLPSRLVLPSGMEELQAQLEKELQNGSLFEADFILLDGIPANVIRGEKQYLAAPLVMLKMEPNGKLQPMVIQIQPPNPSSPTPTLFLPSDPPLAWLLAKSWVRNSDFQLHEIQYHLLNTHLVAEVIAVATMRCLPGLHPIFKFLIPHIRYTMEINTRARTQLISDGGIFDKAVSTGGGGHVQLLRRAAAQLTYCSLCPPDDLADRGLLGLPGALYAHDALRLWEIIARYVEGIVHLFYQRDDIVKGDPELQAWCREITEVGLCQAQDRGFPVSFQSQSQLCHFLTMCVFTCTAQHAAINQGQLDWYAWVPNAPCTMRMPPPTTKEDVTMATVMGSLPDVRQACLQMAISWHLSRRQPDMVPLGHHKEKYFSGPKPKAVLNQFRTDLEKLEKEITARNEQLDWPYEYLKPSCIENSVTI
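Hydroperoxide product was detected by ferrous iron/xylenol orange as the 573 to 405 nm absorbance ratio. Arachidonic acid at 40 uM (final) was turned over for 30 min at room temperature by 150 nM human 12hLO, pH 7.0 Hepes buffer, after 15 min compound preincubation.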
ERG-DNA inh = blocks human ERG Ets domain binding to DNA. P11308. fluorescence polarization, His-ERG Ets domain / labelled DNA. Potency, µM (doses to about 76.9 µM), actives largely listed as inhibitors. 370,000 compounds, 0.028% hits; active means well fitted inhibition curve with a large enough effect in the polarisation, with a control signal flat; inconclusive means small, poorly fitted or top-dose-only effect, or effect the other way, or a change in a side signal; inactive means no such curve, though single readings can be large or run the other way; the % refers to the polarisation;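 further: polarization taken with two DNA probes labelled with fluorescein and Texas red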
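His-tagged ERG Ets domain (1 uM in the protein solution; 300mM KCl, 50mM Tris-HCl, 1mM EDTA, 1mM DTT, pH 7.5) received compound, then a probe mix of 5 nM fluorescein-DNA and 100nM Texas-615-DNA. Fluorescence polarization was read for both dyes.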
A549 tox-1 = counter-screen for Nrf2 inhibitors: cytotoxicity in A549 cells; A549 ARE-Fluc cells, CellTiter-Fluor viability, 18-24 h; Potency, µM (highest dose often 46 µM), most hits filed as inhibitors; 390,000 compounds, 0.16% hits; AID 504648
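A549 ARE-Fluc cells in 5% FBS OPTI-MEM, 5000 cells/well, rested 2 h then exposed to compounds in concentration-response for 18-24 h at 37 °C. Viability by CellTiter-Fluor fluorescence (Ex 405/Em 525) after 30 min; luciferase luminescence (BugLite, 15 min, RT) read afterwards.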
LDHA inh = blocks human lactate dehydrogenase A. AID 1347041. 480,000 compounds, 0.15% hits. P00338. activity change, % (values are at about 110 or 230 µM). purified LDHA, NADH/diaphorase-resazurin fluorescence; stronger effect = lower value; in the data active means activity change below about -30%; inconclusive means mostly about -25% to -30%
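Human LDH5 (2 nM) was incubated with 0.06 mM NADH and 0.2 mM pyruvate for 5 min at room temperature in Tris pH 7.4. Remaining NADH was coupled through diaphorase/resazurin, and resorufin fluorescence was read at 0 and 20 min.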
Nrf2 inh = inhibitors of Nrf2 signaling; AID 504444; Potency, µM (doses to about 46 µM), hits mostly inhibitors; 360,000 compounds, 2.1% hits; A549 ARE-Fluc reporter, luciferase luminescence, 18-24 h; further: nearly all actives have a fitted effect of over 60% in size
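In this cell-based qHTS, ARE-driven firefly luciferase in A549 cells reports Nrf2 activity; the luminescent signal after BugLite lysis is the measured value, with a prior CellTiter-Fluor read for cell health.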
Nrf2 activator = Nrf2 pathway activation; AREc32 ARE-luciferase reporter (MCF7-derived line), luminescence, 24 h; Potency, µM (top dose mostly 46.1 µM), most hits filed as activators; 410,000 compounds, 0.31% hits; further: nearly all actives have a fitted effect of over 65% in size
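Each well held 1000 AREc32 cells, which were incubated with compound for 24 hr at 37 deg C after overnight attachment, and ARE reporter activity was quantified by firefly luciferase luminescence.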
FLuc counter 3 = blocks purified firefly luciferase in Nrf2 counterscreen. shares compounds with Nrf2 inh. purified firefly luciferase, luminescence inhibition. Potency, µM (doses to about 57.5 µM), hits mostly inhibitors. 1,400 compounds, 4% hits. AID 720522; further: nearly all actives have a fitted effect of over 65% in size
A549 tox-2 = counter-screen for Nrf2 inhibitors: cytotoxicity in A549 ARE cells; AID 720523; Potency, µM (doses to about 46.1 µM), hits mostly inhibitors; 1,400 compounds, 2% hits; shares compounds with Nrf2 inh; A549 ARE-Fluc cells, cytotoxicity counterscreen;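 further: cells exposed to compounds for 18 to 24 hours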
Nrf2 ARE inh = Nrf2 inhibition confirmed, A549 ARE-luciferase | shares compounds with Nrf2 inh | A549 ARE-firefly luciferase reporter, luminescence | Potency, µM (top dose mostly 46.1 µM), most hits filed as inhibitors | 1,400 compounds, 74% hits | AID 720524; further: nearly all actives have a fitted effect of over 65% in size
Numbers stand for hits; [ ] = remark or other dose. Unless noted, the call rests on the fitted dose curve; in most records, active means well fitted curve in the direction sought with a large enough effect; inconclusive means small, poorly fitted or top-dose-only effect, or another doubt; inactive means no such curve, though single readings can be large; an effect the other way counts as inactive or inconclusive.

What do the screens show for `CCc1ccc2[nH]c(=O)c(CN(Cc3ccccc3)C(=O)Nc3ccccc3OC)cc2c1`?
12-LOX inh: inactive; ERG-DNA inh: inactive; A549 tox-1: inactive; LDHA inh: inactive; Nrf2 inh: 7.3µM; Nrf2 activator: inactive; FLuc counter 3: inactive; A549 tox-2: inactive; Nrf2 ARE inh: inconclusive

Results for CCc1ccc(NC(=O)c2ccc(Cn3nc(N4CCN(c5ccccc5)CC4)ccc3=O)o2)cc1 ?
12-LOX inh: inconclusive; ERG-DNA inh: inactive; A549 tox-1: inconclusive; LDHA inh: inactive; Nrf2 inh: 5.17µM; Nrf2 activator: inactive; FLuc counter 3: inconclusive; A549 tox-2: inactive; Nrf2 ARE inh: 6.51µM

Results for CC(C)c1ccc(-n2c(-c3ccccc3)c[n+]3c2CCc2ccccc2-3)cc1 ?
12-LOX inh: inactive; ERG-DNA inh: inactive; A549 tox-1: 10µM; LDHA inh: inactive; Nrf2 inh: 2.1µM; Nrf2 activator: inactive; FLuc counter 3: inactive; A549 tox-2: inconclusive; Nrf2 ARE inh: 2.6µM

Results for COCCN(Cc1cc2cc3c(cc2nc1Cl)OCO3)C(=O)Nc1ccccc1OC ?
12-LOX inh: inactive; A549 tox-1: inactive; LDHA inh: inactive; Nrf2 inh: inactive; Nrf2 activator: inactive

How did CCc1ccc2nc(-c3ccccn3)cc(C(=O)O)c2c1 do in these assays?
12-LOX inh: inactive; LDHA inh: inactive

Results for O=C(NCc1cccn1Cc1ccc(F)cc1)NC12CC3CC(CC(C3)C1)C2 ?
12-LOX inh: inconclusive; LDHA inh: inactive

Results for Cc1c(/C=N/NC(=O)c2cccnc2)c2ccccc2n1Cc1ccccc1 ?
12-LOX inh: inactive; ERG-DNA inh: inactive; A549 tox-1: inconclusive; LDHA inh: inactive; Nrf2 inh: 6.5µM; Nrf2 activator: inactive; FLuc counter 3: inconclusive; A549 tox-2: inactive; Nrf2 ARE inh: 9.2µM

Results for COC(=O)C(=NNc1c(C)n(C)n(-c2ccccc2)c1=O)C(=O)OC ?
12-LOX inh: inactive; ERG-DNA inh: inactive; A549 tox-1: inactive; LDHA inh: inactive; Nrf2 inh: inactive; Nrf2 activator: inactive

Results for Cc1c(CCO)c(=O)n2c([nH]c3ccccc32)c1C#N ?
12-LOX inh: inactive; ERG-DNA inh: inactive; A549 tox-1: inactive; LDHA inh: inactive; Nrf2 inh: inactive; Nrf2 activator: inactive

Results for Cc1ccnc2ccc3ccccc3c12 ?
FLuc counter 3: inactive; A549 tox-2: inactive; Nrf2 ARE inh: 6.5µM

What do the screens show for `O=C(c1ccccc1)N1CCC(c2nc(-c3ccc(S(=O)(=O)NCC4CCCO4)cc3)no2)CC1` (configuration not stated)?
12-LOX inh: inactive; A549 tox-1: inactive; LDHA inh: inactive; Nrf2 inh: 3.7µM; Nrf2 activator: inactive; FLuc counter 3: inactive; A549 tox-2: inactive; Nrf2 ARE inh: 5.8µM

What do the screens show for `CC1=CC(=O)N(c2ccc(C)cc2)C1c1ccc(Cl)cc1` (configuration not stated)?
12-LOX inh: inconclusive; ERG-DNA inh: inactive; A549 tox-1: inactive; LDHA inh: inactive; Nrf2 inh: inactive; Nrf2 activator: inactive

How did O=C1NCc2ccccc2CC12CCN(Cc1c[nH]c3ccccc13)CC2 do in these assays?
12-LOX inh: inactive[6.33 µM]

How did CCc1c(C)sc(NC(=O)C2CCCC2)c1C#N do in these assays?
12-LOX inh: inconclusive; LDHA inh: inactive

What do the screens show for `CN1/C(=C\C(=O)C[n+]2ccc(C(=O)c3ccccc3)cc2)C(C)(C)c2ccccc21`?
12-LOX inh: inactive; ERG-DNA inh: inactive; A549 tox-1: inactive; LDHA inh: inactive; Nrf2 inh: 5.2µM; Nrf2 activator: inactive; FLuc counter 3: inactive; A549 tox-2: inactive; Nrf2 ARE inh: 5.2µM

How did Cc1oc(-c2nc(C#N)c(NC3CC3)o2)cc1S(=O)(=O)N(C)c1ccccc1 do in these assays?
12-LOX inh: inconclusive; LDHA inh: inactive

What do the screens show for `COc1ccc(-c2csc(NC(=O)C3CCN(c4ncnc5sc(C)c(C)c45)CC3)n2)cc1OC`?
12-LOX inh: inactive; ERG-DNA inh: inactive; A549 tox-1: inactive; LDHA inh: inactive; Nrf2 inh: 4.1µM; Nrf2 activator: inactive; FLuc counter 3: inactive; A549 tox-2: inactive; Nrf2 ARE inh: 6.5µM

What do the screens show for `CCOc1cc(CNc2ccc(N(C)C)cc2)cc(Br)c1OCC(=O)NC(C)(C)C`?
12-LOX inh: inactive; ERG-DNA inh: inactive; A549 tox-1: inconclusive; LDHA inh: inactive; Nrf2 inh: inconclusive; Nrf2 activator: inactive

Results for COc1ccc(CN2CCCC3(Cc4ccccc4CNC3=O)C2)cc1 (configuration not stated) ?
12-LOX inh: inactive[6.33 µM]

Results for Cc1cc(=O)oc2cc(OCc3cccc4ccccc34)ccc12 ?
12-LOX inh: inactive; LDHA inh: inactive

What do the screens show for `O=C(c1ccccc1F)N1CCN(Cc2c[nH]c3ccccc23)CC1`?
12-LOX inh: inconclusive; LDHA inh: inactive

How did CCOc1cc(/C=N\NC(=O)c2ccc(NC(=O)C(C)(C)C)cc2)ccc1OC(=O)c1cccc(C)c1 do in these assays?
12-LOX inh: inactive; ERG-DNA inh: inactive; A549 tox-1: inactive; LDHA inh: inactive; Nrf2 inh: 5.2µM; Nrf2 activator: inactive; FLuc counter 3: inactive; A549 tox-2: inactive; Nrf2 ARE inh: 15µM

What do the screens show for `Cc1cc(C)c(S(=O)(=O)NCc2ccncc2)c(C)c1`?
12-LOX inh: inactive; ERG-DNA inh: inactive; A549 tox-1: inactive; LDHA inh: inactive; Nrf2 inh: inconclusive; Nrf2 activator: inactive; FLuc counter 3: 0.107µM; A549 tox-2: inactive; Nrf2 ARE inh: 0.206µM

Results for O=C(Nc1cccc(F)c1)C1CCN(S(=O)(=O)c2cccc3nsnc23)CC1 ?
12-LOX inh: inactive; ERG-DNA inh: inactive; A549 tox-1: inactive; LDHA inh: inactive; Nrf2 inh: 0.0082µM; Nrf2 activator: inactive; FLuc counter 3: inactive; A549 tox-2: inactive; Nrf2 ARE inh: inactive

Screens (PubChem BioAssay)
